We go through 40 compounds from PubChem BioAssay.

The source made the active and inactive calls. No rule for the calls is given here.

The first test deals with L-lactate dehydrogenase (Plasmodium falciparum (isolate CDC / Honduras)) (UniProt Q27743). The test is described as follows: PfLDH activity inhibition – cell lysate, 3D7 strain, counter-screen for P. falciparum growth inhibition project (AID 2304).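 Also: 0% = vehicle and 100% = reference inhibitor.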 Particulars: P. falciparum 3D7 crude extract, LDH APAD/NBT absorbance; at 2 µM; active compounds read high.
L-lactate dehydrogenase (Plasmodium falciparum (isolate CDC / Honduras)), sequence (Q27743 whole entry, looked up): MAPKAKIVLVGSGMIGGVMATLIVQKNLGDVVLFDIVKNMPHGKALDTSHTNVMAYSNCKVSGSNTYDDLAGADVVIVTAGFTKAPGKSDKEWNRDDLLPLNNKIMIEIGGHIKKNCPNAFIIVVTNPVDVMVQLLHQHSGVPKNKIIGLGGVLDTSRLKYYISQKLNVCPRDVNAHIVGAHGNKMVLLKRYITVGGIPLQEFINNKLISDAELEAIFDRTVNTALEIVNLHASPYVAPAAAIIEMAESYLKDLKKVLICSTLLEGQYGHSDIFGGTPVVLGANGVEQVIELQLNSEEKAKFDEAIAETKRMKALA
The inhibition is the change of the read-out against control, counted positive when it falls. As for `CCOC(=O)c1cn(CC)c2cc(O[C@H]3CCN(C(=O)OC(C)(C)C)C3)ccc2c1=O`, the inhibition was -1% (inactive).
For `OC(COc1ccccc1-c1nc2ccccc2o1)CN1CCCN(CCc2ccccc2)CC1` (configuration not stated), the inhibition was -5% (inactive).
Consider `CCC(C)NS(=O)(=O)c1ccc2nc(Nc3ccc(C)cc3)n([C@H](C)C(C)(C)C)c2c1` (some centres not stated), for which the inhibition is 0% (inactive).
Take `CC(C)CNC(=O)c1cncc(-c2cccc(CNC3Cc4ccccc4C3)c2)c1`: the inhibition is 1% (inactive).
The same measure, in the same setting: the value for `COc1ccc2nccc([C@@H](O)CN3CCC(NC(=O)c4ccc(Oc5ccccc5)cc4)CC3)c2c1` was 2% (inactive).
`CC(C)c1ccc(CN2CCC(CNC(=O)c3cc(-c4cccc(F)c4)cs3)C2)cc1` (configuration not stated): the inhibition was 5% (inactive).
Consider `COc1ccc2[nH]c(C(=O)Nc3ccc4nc(-c5ccccc5)[nH]c4c3)cc2c1`, for which the inhibition was -1% (inactive).
`Cc1cc(NC(c2ccc(Cl)cc2)c2ccc3cccnc3c2O)no1` (configuration not stated): the inhibition is 5% (inactive).
In the case of `Clc1ccc(CNC2CCN(CC3CCCCC3)CC2)cc1`, the inhibition is 5% (inactive).
Take `CS(=O)(=O)c1cccc2sc(N3CCN(C(=O)c4ccc([N+](=O)[O-])o4)CC3)nc12`: the inhibition is -4% (inactive).
Take `CCOC(=O)c1ccc(NC(=O)N(Cc2ccc(-c3cccc(CN4CCNCC4)c3)cc2)C2CCN(Cc3ccccc3)CC2)cc1`: the inhibition is 4% (inactive).
Turning to `CCCCOc1ccc(N2C(N)=NC(N)=NC2(C)C)cc1`, the inhibition is 6% (inactive).
As to `O=C(/C=C/c1ccc(Cl)c(Cl)c1)NCCCCCCN1CCN(C(=O)Nc2ccc(Cl)c(C(F)(F)F)c2)CC1`, the inhibition is -6% (inactive).
For `CCCCNC(=O)C(C)NC(=O)c1ccc(O)c(-c2ccc(Cl)c(Cl)c2)c1` (configuration not stated), the inhibition is 2% (inactive).
As to `N#Cc1ccc2c(c1)CCN(CCC1CCC(NC(=O)c3cc4cccc([N+](=O)[O-])c4[nH]3)CC1)C2` (configuration not stated), the inhibition is -5% (inactive).
For the compound `Cc1cccc(-c2nn(-c3ccccc3)c3[nH]c(=O)c(CNC4CCCC4)cc23)c1`, the inhibition was -2% (inactive).
The same measure, in the same setting: under `Cc1cc(NN=Cc2cccc(Cl)c2)c2ccccc2n1` stands 0% (inactive); under `COc1cc2c(c(Cl)c1OC)CCN(Cc1ccccc1)CC2c1ccc(NC(=O)C(F)(F)F)cc1` (configuration not stated), -2% (inactive); under `COc1ccc2nccc([C@@H](O)CN3CCC(NC(=O)C(c4ccsc4)N4CCN(c5ccccc5OC)CC4)CC3)c2c1` (some centres not stated), -2% (inactive).
Consider `CN(C)CCCOc1cc(NC(=O)Nc2ccc(-c3ccncc3)c3ccccc23)ccc1I`, for which the inhibition is 1% (inactive).
With `O=C(/C=C/c1ccc(Cl)c(Cl)c1)NC1CCN(Cc2cccc(O)c2)CC1`, the inhibition was -1% (inactive).
Consider `COc1ccc2ncc(Cl)c(CCN3CC[C@@H](CNCc4cc5c(cn4)OCS5)C3)c2n1`, for which the inhibition is 3% (inactive).
In the case of `NC1=NC(c2ccccc2)(c2ccccn2)C(=O)N1CCCc1ccccc1` (configuration not stated), the inhibition was -2% (inactive).
`COc1ccc(-c2cccc(CNCc3ccc(F)cc3)c2)cc1S(=O)(=O)NCCN1CCCC1`: the inhibition was 4% (inactive).
With `CC(=O)Nc1cc(C(=O)Nc2cccc(-c3cccc(-c4nc5c(C)cccc5[nH]4)c3)c2)ccc1C`, the inhibition was 1% (inactive).
Regarding `Nc1cc(-c2ccc(-c3cccs3)s2)nc2ccccc12`, the inhibition is 5% (inactive).
In the case of `COc1cc2c(cc1S(=O)(=O)c1ccc(NC(=O)Nc3ccc(F)cc3)cc1)CCN(C)CC2`, the inhibition was -5% (inactive).

Test system in another test: not listed separately
The test is described as follows: inhibition of 3D7 malaria parasite growth – strain 3D7 (AID 2306).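 Also: 0% = DMSO wells and 100% = chloroquine plus artemisinin control wells.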 Particulars: P. falciparum 3D7 erythrocytic growth, LDH absorbance, 72 h; at 2 µM; active compounds read high.
Consider `OCCCCCCNc1ccnc2[nH]c3ccc(I)cc3c12`, for which the growth inhibition is 100% (active).
On the same count and under the same terms, the value for `COc1cccc2cc(C(=O)N[C@@H](CC(C)C)C(=O)N[C@H](/C=N/N3C(=O)CN(Cc4ccccc4)C3=O)CCc3ccccc3)oc12` was 85% (active).
On the same count and under the same terms, under `O=C(Cn1c2ccccc2c(=O)c2ccc(Cl)cc21)Nc1ccc(C(F)(F)F)cc1` stands 99% (active); under `CCc1cc([C@H]2O[C@@H](n3cnc4c(NCC(c5ccccc5)c5ccccc5)nc(NCCNc5ccccn5)nc43)[C@H](O)[C@@H]2O)on1`, 94% (active); under `O=S(=O)(NCCN1CCCC1)c1ccc(-c2cccc(CNC3Cc4ccccc4C3)c2)cc1F`, 98% (active).
In the case of `O=C(Cn1c(=O)oc2ccccc21)N1CCC(n2c(=O)n(CCCN3CCOCC3)c3ccccc32)CC1`, the growth inhibition was 99% (active).
For `Cc1cccc(NC(=O)c2cnc(N3CCN(c4ccncc4)CC3)c(Cl)c2)c1`, the growth inhibition was 100% (active).
Still for that read-out and setting: the value for `COc1ccc2nc(C)cc(NN=Cc3ccccc3)c2c1` was 80% (active).
In the case of `CN(C)S(=O)(=O)c1ccc(Nc2nc(NCCC3C=NC=N3)nc3cc[nH]c(=O)c23)cc1` (configuration not stated), the growth inhibition is 96% (active).
With `O=C(/C=C/c1ccc(C(F)(F)F)cc1)NCCCCCN1CCN(C(=O)Nc2ccc(Cl)cc2)CC1`, the growth inhibition was 88% (active).
In the case of `Cc1cc(N[C@@H](Cc2ccccc2)C(=O)NCc2cccc(F)c2)nc(NCCOc2ccccc2)n1`, the growth inhibition is 97% (active).
On the same count and under the same terms, the value for `Cc1cc(C)c(O)c(-c2cc(C(=O)Nc3ccc(S(=O)(=O)N4CC(C)OC(C)C4)cc3)[nH]n2)c1` (configuration not stated) was 95% (active).
On the same count and under the same terms, under `Oc1ccc(Nc2nc(NCC3CCCO3)c3ccccc3n2)cc1` (configuration not stated) stands 103% (active); under `CCOC(=O)c1cn(CC)c2cc(O[C@H]3CCN(C(=O)OC(C)(C)C)C3)ccc2c1=O`, 98% (active); under `OC(COc1ccccc1-c1nc2ccccc2o1)CN1CCCN(CCc2ccccc2)CC1` (configuration not stated), 97% (active).
`CCC(C)NS(=O)(=O)c1ccc2nc(Nc3ccc(C)cc3)n([C@H](C)C(C)(C)C)c2c1` (some centres not stated): the growth inhibition is 98% (active).
Regarding `CC(C)CNC(=O)c1cncc(-c2cccc(CNC3Cc4ccccc4C3)c2)c1`, the growth inhibition was 100% (active).
Turning to `COc1ccc2nccc([C@@H](O)CN3CCC(NC(=O)c4ccc(Oc5ccccc5)cc4)CC3)c2c1`, the growth inhibition was 82% (active).
As for `CC(C)c1ccc(CN2CCC(CNC(=O)c3cc(-c4cccc(F)c4)cs3)C2)cc1` (configuration not stated), the growth inhibition was 100% (active).
As for `COc1ccc2[nH]c(C(=O)Nc3ccc4nc(-c5ccccc5)[nH]c4c3)cc2c1`, the growth inhibition is 96% (active).
`Cc1cc(NC(c2ccc(Cl)cc2)c2ccc3cccnc3c2O)no1` (configuration not stated): the growth inhibition was 88% (active).
`Clc1ccc(CNC2CCN(CC3CCCCC3)CC2)cc1`: the growth inhibition is 92% (active).
For the compound `CS(=O)(=O)c1cccc2sc(N3CCN(C(=O)c4ccc([N+](=O)[O-])o4)CC3)nc12`, the growth inhibition is 84% (active).
Still for that read-out and setting: under `CCOC(=O)c1ccc(NC(=O)N(Cc2ccc(-c3cccc(CN4CCNCC4)c3)cc2)C2CCN(Cc3ccccc3)CC2)cc1` stands 100% (active).
As for `CCCCOc1ccc(N2C(N)=NC(N)=NC2(C)C)cc1`, the growth inhibition was 97% (active).
Still for that read-out and setting: under `O=C(/C=C/c1ccc(Cl)c(Cl)c1)NCCCCCCN1CCN(C(=O)Nc2ccc(Cl)c(C(F)(F)F)c2)CC1` stands 99% (active); under `CCCCNC(=O)C(C)NC(=O)c1ccc(O)c(-c2ccc(Cl)c(Cl)c2)c1` (configuration not stated), 98% (active).
As for `N#Cc1ccc2c(c1)CCN(CCC1CCC(NC(=O)c3cc4cccc([N+](=O)[O-])c4[nH]3)CC1)C2` (configuration not stated), the growth inhibition was 100% (active).
Regarding `Cc1cccc(-c2nn(-c3ccccc3)c3[nH]c(=O)c(CNC4CCCC4)cc23)c1`, the growth inhibition is 98% (active).
Take `Cc1cc(NN=Cc2cccc(Cl)c2)c2ccccc2n1`: the growth inhibition was 100% (active).
Regarding `COc1cc2c(c(Cl)c1OC)CCN(Cc1ccccc1)CC2c1ccc(NC(=O)C(F)(F)F)cc1` (configuration not stated), the growth inhibition is 85% (active).
Consider `COc1ccc2nccc([C@@H](O)CN3CCC(NC(=O)C(c4ccsc4)N4CCN(c5ccccc5OC)CC4)CC3)c2c1` (some centres not stated), for which the growth inhibition is 95% (active).
In the case of `CN(C)CCCOc1cc(NC(=O)Nc2ccc(-c3ccncc3)c3ccccc23)ccc1I`, the growth inhibition is 101% (active).
The same measure, in the same setting: under `O=C(/C=C/c1ccc(Cl)c(Cl)c1)NC1CCN(Cc2cccc(O)c2)CC1` stands 94% (active); under `COc1ccc2ncc(Cl)c(CCN3CC[C@@H](CNCc4cc5c(cn4)OCS5)C3)c2n1`, 99% (active).
As for `NC1=NC(c2ccccc2)(c2ccccn2)C(=O)N1CCCc1ccccc1` (configuration not stated), the growth inhibition is 85% (active).
In the case of `COc1ccc(-c2cccc(CNCc3ccc(F)cc3)c2)cc1S(=O)(=O)NCCN1CCCC1`, the growth inhibition is 101% (active).
For `CC(=O)Nc1cc(C(=O)Nc2cccc(-c3cccc(-c4nc5c(C)cccc5[nH]4)c3)c2)ccc1C`, the growth inhibition is 100% (active).
As to `Nc1cc(-c2ccc(-c3cccs3)s2)nc2ccccc12`, the growth inhibition was 100% (active).
Take `COc1cc2c(cc1S(=O)(=O)c1ccc(NC(=O)Nc3ccc(F)cc3)cc1)CCN(C)CC2`: the growth inhibition was 99% (active).
